# In PubChem BioAssay (Tox21):
# Records with an inconclusive call do not appear. Where a call stands in place of a potency, no number is given. Activity calls are given as the source filed them. No rule for the calls is given here.
# Assay: qHTS assay to identify small molecule antagonists of the estrogen related receptor signaling pathway with the pleiotropic PPARgamma coactivator (PGC) from Tox21 10K library (AID 1224841); also: actives are mostly falling curves and most rising ones were filed inactive; nearly all actives have a fitted effect of over 50% in size
# Conditions: PGC/ERR reporter cell line, ONE-Glo luciferase, 18 h; series mostly up to 92.4 µM
# Text: U.S. Tox21 Program National Center for Advancing Translational Sciences [NCATS] NIH Chemical Genomics Center [NCGC] U.S. Environmental Protection Agency [EPA] National Institutes of Environmental Health Sciences [NIEHS] National Toxicology Program [NTP] U.S. Food and Drug Administration [FDA] Tox21 Assay Overview: Estrogen related receptors (ERRs), the first orphan nuclear receptors discovered, play an important role in the control of cellular energy metabolism. ERRs are required for high-energy production in response to the environmental challenges. The pleiotropic PPARgamma coactivator (PGC) is a major partner of ERR and a key regulator in energy homeostasis. Together they have been implicated in the etiology of metabolic disorders such as Type 2 diabetes and metabolic syndrome. ERR-alpha was also identified as an adverse marker for breast cancer progression; ERR-alpha-positive tumors have a poor prognosis. To screen and to identify environmental compounds that perturb the ERR and PGC/ERR signaling pathways could provide valuable information for potential therapeutic or preventive measures in the treatment of metabolic disease. For identifying PGC/ERR antagonists, PGC/ERR cell line (provided by NTP) has been used to screen Tox21 10K library.
# Tox21 Assay Protocol Summary: The PGC/ERR cells were dispensed at 2,000 cells/5 ul/well in 1536-well white plates using a Multidrop dispenser. After the assay plates were incubated at a 37 C/5% CO2 incubator for 6 hours, 23 nL of compounds dissolved in DMSO, positive and negative controls or DMSO only was transferred to the assay plate by a pin tool. The plates were incubated at 37 C for 18 hours. 4 ul/well of One-Glo reagent was added into the assay plates using a Flying Reagent Dispenser. After 30-minute incubation at room temperature, the luminescence intensity in the plates was measured using a ViewLux plate reader.
# Potency is read from the fitted curve at half-maximal effect.
row,SMILES,Potency
1,Cc1ccc(OC(=O)c2ccccc2O)cc1,inactive
2,CN(C)CCC=C1c2ccccc2C=Cc2ccccc21,inactive
3,C[C@H]1C[C@H](O)c2ccsc2S1(=O)=O,inactive
4,c1cc(N(CC2CO2)CC2CO2)ccc1Cc1ccc(N(CC2CO2)CC2CO2)cc1 (stereo not given),27.3 µM (active)
5,CC(=O)c1ccc([N+](=O)[O-])cc1,inactive
6,CS(=O)(=O)c1ccc(-c2cn3ccccc3n2)cc1,inactive
7,O=C=Nc1ccc(Cl)c(Cl)c1,inactive
8,O=C1Cc2ccccc2N1c1c(Cl)cccc1Cl,inactive
9,O=C(O)c1ccc(OCCCOc2ccc(C(=O)O)cc2)cc1,inactive
10,CC(=O)OCC(=O)NCCCOc1cccc(CN2CCCCC2)c1,inactive
11,COc1ccccc1Oc1c(NS(=O)(=O)c2ccc(C(C)(C)C)cc2)nc(-c2ncccn2)nc1OCCO,inactive
12,C=C(C)C(=O)OCCOCCOC(=O)C(=C)C,inactive
13,COc1ncnc(NS(=O)(=O)c2ccc(N)cc2)c1OC,inactive
14,CCOC(=O)c1ccccc1C(=C1C=C(Br)C(=O)C(Br)=C1)c1cc(Br)c(O)c(Br)c1,51.3 µM (active)
15,C=C(C)[C@@H]1CCC2=CCC[C@@H](C)[C@]2(C)C1,inactive
16,c1ccc(C[n+]2cccc3ccccc32)cc1,24.3 µM (active)
17,O=C(O)CCc1nc(-c2ccccc2)c(-c2ccccc2)o1,inactive
18,NC1[C@H]2CN(c3nc4c(cc3F)c(=O)c(C(=O)O)cn4-c3ccc(F)cc3F)C[C@@H]12 (stereo not given in full),inactive
19,O=C(O)CCCCCCCCCCCBr,inactive
20,COc1cc(C(=O)NCCCCCC(=O)O)cc(OC)c1OC,inactive

row,SMILES,Potency
1,CCOC(=O)C1=C(C)NC(C)=C(C(=O)OC)C1c1cccc(Cl)c1Cl (stereo not given),inactive
2,N#CCc1ccc(Cl)cc1Cl,inactive
3,CCCCCC[C@@H](O)C/C=C\CCCCCCCC(=O)OCC(O)CO (stereo not given in full),inactive
4,Cc1ccccc1N=C(N)Nc1ccccc1C,inactive
5,Cc1cccc(O)c1N,inactive
6,C=COCC(C)C,inactive
7,CCC(C)COC(C)=O (stereo not given),inactive
8,OC1(c2ccccc2)CCNCC1,inactive
9,CN1C[C@H](C(=O)N[C@]2(C)O[C@@]3(O)[C@@H]4CCCN4C(=O)[C@H](Cc4ccccc4)N3C2=O)C[C@@H]2c3cccc4[nH]cc(c34)C[C@H]21,inactive
10,CCCCC(CC)CN (stereo not given),inactive
11,O=c1cc(-c2ccccc2)oc2ccc3ccccc3c12,inactive
12,C/C=C/C=C/C=O,inactive
13,CN1CCCC(CC2c3ccccc3Sc3ccccc32)C1 (stereo not given),inactive
14,Brc1cc2ccccc2c2ccccc12,61.6 µM (active)
15,CCC(C)(C)OC,inactive
16,CC[N+](CC)(CCNC(=O)C(=O)NCC[N+](CC)(CC)Cc1ccccc1Cl)Cc1ccccc1Cl,inactive
17,Oc1cccc(O)c1O,inactive
18,CC(C)=CCC/C(C)=C/CC/C(C)=C/C(=O)OCC(=O)[C@@]1(O)CC[C@H]2[C@@H]3CCC4=CC(=O)C=C[C@]4(C)[C@H]3[C@@H](O)C[C@@]21C,16.8 µM (active)
19,Oc1ccc(Cl)c2cccnc12,4.73 µM (active)
20,CCCCCC#CC(=O)OC,inactive
